Test results as given in PubChem BioAssay (EPA / NIEHS).
Results filed as inconclusive are left out. Active and inactive are the calls of the source. How the source made its calls: active means hit-call score of the fitted dose curve at least 0.9, where 1 is the maximum; inconclusive means response in the unintended direction; inactive means score below 0.9.

What was measured:
[1] = TOX21_p53_BLA_p2_viability: Viability Assessment in the Tox21 HCT-116 p53 Agonism Beta-lactamase Assay, Phase 2 (AID 2283591);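 further: compound exposure lasted 16 h at 37 °C; actives lower the ATP signal meaning cytotoxicity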
In short: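 HCT-116 p53-bla cells (4000/well) rested 5 h at 37C, then received compounds in DMSO (217-fold dilution) for 16 h at 37C, 5% CO2. After the CCF4 read, CellTiter-Glo was added; ATP luminescence was read after 30 min at room temperature.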

[2] = molecular target: Cellular tumor antigen p53 (Homo sapiens) (UniProt P04637); assay: TOX21_p53_BLA_p2_ratio: Tox21 HCT-116 p53 Agonism Beta-lactamase Assay, Ratio, Phase 2 (AID 2283592)
In short: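 Ratio endpoint: beta-lactamase cleavage of CCF4-AM, blue (460 nm) over green (530 nm). HCT116 reporter line; 16 h treatment, 37C; substrate 2 h RT.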

[3] = TOX21_p53_BLA_p3_viability: Viability Assessment in the Tox21 HCT-116 p53 Agonism Beta-lactamase Assay, Phase 3 (AID 2283593);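 further: cells exposed to compound for 16 h before reading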
In short: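 HCT-116 cells (4000/well) rested 5 h at 37C, then got DMSO compounds by pin tool (217-fold dilution) for 16 h at 37C, 5% CO2. After the bla read, CellTiter-Glo was added and luminescence read at 30 min, room temperature.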

[4] = molecular target: Cellular tumor antigen p53 (Homo sapiens) (UniProt P04637); assay: TOX21_p53_BLA_p3_ratio: Tox21 HCT-116 p53 Agonism Beta-lactamase Assay, Ratio, Phase 3 (AID 2283596)
In short: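 Cells were seeded at 4000/well, rested 5 h at 37C, then dosed with DMSO compound solutions (217-fold dilution) for 16 h. CCF4-AM substrate was loaded for 2 h at room temperature, and the 460/530 nm emission ratio was fitted for gain of signal versus DMSO.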

[5] = TOX21_p53_BLA_p4_viability: Viability Assessment in the Tox21 HCT-116 p53 Agonism Beta-lactamase Assay, Phase 4 (AID 2283597);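 further: hits lower the luminescence signal meaning cytotoxicity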
In short: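 Cytotoxicity was inferred from loss of CellTiter-Glo luminescence. HCT116 cells had been dosed with compounds after 5 h plating, incubated 16 h at 37C and 5% CO2, and exposed to the CCF4-AM substrate for 2 h.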

[6] = molecular target: Cellular tumor antigen p53 (Homo sapiens) (UniProt P04637); assay: TOX21_p53_BLA_p5_ratio: Tox21 HCT-116 p53 Agonism Beta-lactamase Assay, Ratio, Phase 5 (AID 2283599)
In short: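 HCT-116 cells carrying a p53-inducible beta-lactamase reporter were seeded at 4000 cells/well and dosed after 5 h with compound in DMSO (217-fold dilution). After 16 h at 37C, CCF4-AM substrate was added for 2 h, and the 460/530 nm emission ratio was scored as gain-of-signal versus DMSO.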

[7] = molecular target: Cellular tumor antigen p53 (Homo sapiens) (UniProt P04637); assay: TOX21_p53_BLA_p4_ratio: Tox21 HCT-116 p53 Agonism Beta-lactamase Assay, Ratio, Phase 4 (AID 2283601)
In short: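 HCT116 cells carrying an inducible beta-lactamase reporter were plated at 4000 cells/well, rested 5 h, then exposed to compounds in DMSO (217-fold dilution) for 16 h at 37C. CCF4-AM substrate was loaded 2 h at room temperature; 460/530 nm emission ratio scored gain-of-signal versus DMSO.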

Measured: AC50

Chain of Cellular tumor antigen p53 (Homo sapiens) (P04637 whole entry, looked up): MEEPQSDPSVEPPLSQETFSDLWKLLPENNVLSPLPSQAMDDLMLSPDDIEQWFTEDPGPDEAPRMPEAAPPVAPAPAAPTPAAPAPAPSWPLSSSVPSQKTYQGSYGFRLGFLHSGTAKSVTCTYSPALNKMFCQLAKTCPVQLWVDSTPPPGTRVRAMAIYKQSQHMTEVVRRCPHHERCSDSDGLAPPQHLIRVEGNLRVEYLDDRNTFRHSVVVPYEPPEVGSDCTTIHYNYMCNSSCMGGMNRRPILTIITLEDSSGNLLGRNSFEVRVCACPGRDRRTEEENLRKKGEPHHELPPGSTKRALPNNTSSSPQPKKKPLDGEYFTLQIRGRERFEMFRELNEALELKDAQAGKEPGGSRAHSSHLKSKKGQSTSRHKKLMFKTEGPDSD

CCC(C(=O)OCCN(CC)CC)c1ccccc1 (stereo not given)
inactive: [1] | [2] | [3] | [4] | [5] | [6] | [7]

CC(C)Oc1ccc2c(=O)c(-c3ccccc3)coc2c1
inactive: [1] | [2] | [3] | [4] | [5] | [6] | [7]

COc1cccc(O)c1O
inactive: [1] | [2] | [3] | [4] | [5] | [6] | [7]

CC[C@@H]([C@H](C)O)n1ncn(-c2ccc(N3CCN(c4ccc(OC[C@@H]5CO[C@@](Cn6cncn6)(c6ccc(F)cc6F)C5)cc4)CC3)cc2)c1=O
inactive: [1] | [2] | [3] | [4] | [6] | [7]
active: [5] 18.1 µM

Cc1cc(C)c(N)c(Cl)c1
inactive: [1] | [2] | [3] | [4] | [5] | [6] | [7]

Cc1ccsc1/C=C/C1=NCCCN1C
inactive: [1] | [2] | [3] | [4] | [5] | [6] | [7]

OC[C@@H](O)[C@@H](O[C@@H]1O[C@H](CO)[C@H](O)[C@H](O)[C@H]1O)[C@H](O)[C@@H](O)CO
inactive: [1] | [2] | [3] | [4] | [5] | [6] | [7]

O=[N+]([O-])c1ccc(Oc2ccc(N=C=S)cc2)cc1
inactive: [1] | [3] | [5]
active: [2] 12.9 µM | [4] 8.52 µM | [6] 10.8 µM | [7] 13.4 µM

COc1cc(/C=C/c2ccccc2)oc(=O)c1
inactive: [1] | [2] | [3] | [4] | [5] | [6] | [7]

CC(C)[C@@H]1CC[C@@H](C)C[C@H]1OC(=O)c1ccccc1O
inactive: [1] | [2] | [4] | [5] | [6] | [7]
active: [3] 37.3 µM

O=C1C(=Cc2cccs2)CCCC1=Cc1cccs1
inactive: [1] | [2] | [3] | [4] | [5] | [6] | [7]

CN(C)C(=O)Oc1cccc([N+](C)(C)C)c1
inactive: [1] | [2] | [3] | [4] | [5] | [6] | [7]

CCc1cccc(N(C)C(N)=Nc2cccc3ccccc23)c1
inactive: [1] | [2] | [3] | [4] | [5] | [6] | [7]

Cc1cc(Nc2ccc(O)cc2)ccc1N
active: [3] 46.7 µM | [4] 41.2 µM
inactive: [1] | [2] | [5] | [6] | [7]

C1CC(COCC2CO2)CCC1COCC1CO1 (stereo not given)
inactive: [1] | [2] | [3] | [4] | [5] | [6] | [7]

CCCCCCCCCCCCCC(=O)OCC(COP(=O)([O-])OCC[N+](C)(C)C)OC(=O)CCCCCCCCCCCCC (stereo not given)
active: [3] 42.8 µM
inactive: [1] | [2] | [4] | [5] | [6] | [7]

CCOC(=O)[C@H](CCc1ccccc1)N[C@@H](C)C(=O)N1[C@H](C(=O)O)C[C@@H]2CCC[C@@H]21
inactive: [1] | [2] | [3] | [4] | [5] | [6] | [7]

O=C(C=Cc1ccc(O)c(O)c1)O[C@@H]1C[C@@](OC(=O)C=Cc2ccc(O)c(O)c2)(C(=O)O)C[C@@H](O)[C@@H]1O
inactive: [1] | [2] | [3] | [4] | [5] | [6] | [7]

CC1(C)Oc2ccc(C#N)cc2[C@@H](N2CCCC2=O)[C@@H]1O
inactive: [1] | [2] | [3] | [4] | [5] | [6] | [7]

COc1ccc(N)c(OC)c1
inactive: [1] | [2] | [3] | [4] | [5] | [6] | [7]

C[N+]1(CC2COC(c3ccccc3)(C3CCCCC3)O2)CCCCC1 (stereo not given)
inactive: [1] | [2] | [3] | [4] | [5] | [6] | [7]

O=C(O)CCc1nc2ccccc2[nH]1
inactive: [1] | [2] | [3] | [4] | [5] | [6] | [7]

O=C(c1ccccc1)c1cc(Cl)ccc1O
inactive: [1] | [2] | [3] | [4] | [5] | [6] | [7]

Cc1ccc2c(Br)cc(Br)c(O)c2n1
active: [2] 40.4 µM | [5] 16.8 µM | [7] 43 µM
inactive: [1] | [3] | [4] | [6]

O=Cc1cc2ccccc2o1
inactive: [1] | [2] | [3] | [4] | [5] | [6] | [7]
